Bioassay records (PubChem)
S2 tox: cell viability loss in ATXN counter-screen. 0.49% of 400,000 active. S2 cells (HEK-293 line with an ATXN2-luciferase reporter) viability, CellTiter-Fluor protease fluorescence, 24 h. Potency, µM (highest dose often 56.7 µM), hits mostly cytotoxic; further: nearly all actives have a fitted effect of over 40% in size
A549 tox: A549 cytotoxicity, counter-screen for Nrf2 inhibitors; Potency, µM (series often up to 46 µM), hits mostly inhibitors; 0.16% of 390,000 active; A549 ARE-Fluc cells, CellTiter-Fluor viability, 18-24 h
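Cytotoxicity counterscreen: CellTiter-Fluor fluorescence was measured in A549 ARE_Fluc cells after 18-24 h of compound exposure in a concentration series. The subsequent BugLite luminescent read reports ARE-luciferase activity.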
ATXN2 expr inh: reduces ATXN2 reporter expression in HEK-293 cells. Potency, µM (top dose mostly 57 µM), hits mostly inhibitors. HEK-293 ATXN2-luciferase reporter, luminescence, 24 h. 0.72% of 360,000 active. AID 1745845; further: nearly all actives have a fitted effect of over 55% in size
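qHTS (up to 57 uM final) was run with 24 h compound exposure of reporter cells at 37 °C. Each well was multiplexed: SteadyGlo luminescence measured ATXN2-luciferase expression after a fluorogenic Gly-Phe-AFC viability readout (25 uM final).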
HepG2 viability: kills HepG2 cells in TGF-b inhibitor counter-screen; 0.76% of 410,000 active; Potency, µM (top dose mostly 46.1 µM), hits mostly cytotoxic; HepG2 CAGA-GFP viability, ATP luminescence, 18 h
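HepG2 CAGA-GFP cells (1000/well, DMEM with 1% FBS) received compound, then TGF-beta at 500 pg/mL final, and were incubated 18 hours at 37 degrees C. Viability was read by CellTiter-Glo luminescence. Media-only wells were set as complete cell-killing and DMSO as no toxicity.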
Nrf2 block: blocks Nrf2 signaling. 2.1% of 360,000 active. Potency, µM (titrated, usually from 46 µM), hits mostly inhibitors. AID 504444. A549 ARE-Fluc reporter, luciferase luminescence, 18-24 h; further: nearly all actives have a fitted effect of over 60% in size
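Nrf2 function is reported as luminescence of an ARE-controlled luciferase in A549 cells. Compounds were tested at several concentrations, and a CellTiter-Fluor read on the same wells flagged cytotoxicity.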
TGFb SMAD3 inh: TGF-b pathway inhibition; HepG2 CAGA-GFP TGF-b/SMAD3 reporter, GFP fluorescence, 18 h; TGF-beta stimulated, 500 pg/mL final; Potency, µM (top dose mostly 46.1 µM), most hits filed as inhibitors; 1.2% of 410,000 active; AID 588855; further: nearly all actives have a fitted effect of over 65% in size
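Cell-based qHTS in HEPG2 carrying a CAGA-GFP Smad reporter; compounds added before 500 pg/mL final TGF-beta, 18 h incubation at 37 degrees C, GFP fluorescence quantified per cell by imaging cytometry.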
Of the large screens only hits and unclear results are named; the others gave an inactive call. Shown are actives, neighbours in structure and some others; about 3.8% of the full set was active somewhere. The call rests on the fitted dose curve; in most records, active means well fitted curve in the direction sought with a large enough effect; inconclusive means small, poorly fitted or top-dose-only effect, or another doubt; inactive means no such curve, though single readings can be large; an effect the other way counts as inactive or inconclusive.

COc1ccc(/C=C/c2ccc3ccccc3[n+]2C)cc1OC	none (no result: ATXN2 expr inh)
Cn1c(=O)c2c(nc(Cl)n2CCOc2ccccc2)n(C)c1=O	ATXN2 expr inh inconclusive, Nrf2 block 26µM
COc1ccccc1NCC(O)Cn1c2ccccc2c2ccccc21 (stereo unspecified)	A549 tox 21µM, Nrf2 block inconclusive, TGFb SMAD3 inh 13µM
COc1ccc(S(=O)(=O)N(C)C[C@@H]2Oc3c(NS(C)(=O)=O)cccc3C(=O)N([C@@H](C)CO)C[C@H]2C)cc1	none
COCCNc1nc(NCc2cccc(OC)c2)c2sc(-c3ccccc3)cc2n1	S2 tox inconclusive, HepG2 viability 11.2µM, TGFb SMAD3 inh inconclusive (no result: A549 tox, Nrf2 block)
Cc1ccc(C(=O)Nc2ccc(CN3CCN(C)CC3)c(C(F)(F)F)c2)cc1C#Cc1cnc2cccnn12	ATXN2 expr inh 19.3µM (no result: S2 tox, A549 tox, HepG2 viability, Nrf2 block, TGFb SMAD3 inh)
CC1CC(C)CN(S(=O)(=O)c2ccc(Oc3ccc([N+](=O)[O-])cc3)cc2)C1 (stereo unspecified)	Nrf2 block 23µM, TGFb SMAD3 inh inconclusive
Cc1c(C)c2ccc(OCC(=O)NCCCN3CCCC3=O)cc2oc1=O	none (no result: ATXN2 expr inh)
COc1ccc(C(=O)NCC(=O)OCC(=O)N2CC(C)OC(C)C2)cc1OC (stereo unspecified)	none
CCc1cccc(NS(=O)(=O)c2ccc3c(c2)NC(=O)C(C)S3)c1 (stereo unspecified)	S2 tox inconclusive, Nrf2 block 16µM, TGFb SMAD3 inh inconclusive
COc1ccc(CC2(CO)CCN(CC3=Cc4cc(Cl)ccc4OC3)CC2)cc1	S2 tox inconclusive, ATXN2 expr inh inconclusive, Nrf2 block 13µM, TGFb SMAD3 inh inconclusive
Cc1ccc(Nc2c(-c3ccncc3)nc3ccc(C)cn23)cc1	S2 tox inconclusive, Nrf2 block inconclusive
O=C(C[C@H]1C/C=C\C[C@H](NC(=O)OCC2c3ccccc3-c3ccccc32)C(=O)O[C@H](c2ccccc2)CNC1=O)N[C@H](CO)Cc1ccccc1	S2 tox inconclusive, A549 tox inconclusive, ATXN2 expr inh inconclusive, Nrf2 block inconclusive, TGFb SMAD3 inh 16µM
Cc1ccc(-c2nc(NC(=O)CSc3ncnc4sc5c(c34)CCC(C)C5)ns2)cc1 (stereo unspecified)	none (no result: S2 tox, ATXN2 expr inh)
CCOc1ccc(S(=O)(=O)NCc2cccnc2)cc1C(C)C	none
Cn1c2ccccc2c2c(C(=O)N3CCN(c4cccc(Cl)c4)CC3)cn(C3CCCCC3)c(=O)c21	Nrf2 block inconclusive, TGFb SMAD3 inh inconclusive (no result: S2 tox, ATXN2 expr inh)
CN(c1ccc(O)cc1)c1nc(O)c(C2=c3ccccc3=NC2=O)s1	S2 tox 28.2µM, A549 tox inconclusive, TGFb SMAD3 inh inconclusive (no result: ATXN2 expr inh)
COc1ccc2c(Sc3ccccc3)c(C(=O)NCCN(C)C)[nH]c2c1	none
CC(O)(CC(=O)CC(=O)c1ccccc1)c1ccccc1 (stereo unspecified)	Nrf2 block inconclusive
COc1cc(O)c(CC=C(C)C)c(O)c1C(=O)CCc1ccc(O)cc1	S2 tox inconclusive, A549 tox inconclusive, ATXN2 expr inh inconclusive, Nrf2 block 25.9µM, TGFb SMAD3 inh inconclusive
CCOc1ccc(Cn2nnc(C(=O)Nc3cccc(SC)c3)c2N)cc1	none
C[C@@H]1C[C@H]2[C@@H]3C[C@H](F)C4=CC(=O)C=C[C@]4(C)[C@@]3(Cl)[C@@H](O)C[C@]2(C)[C@H]1C(=O)COC(=O)C(C)(C)C	Nrf2 block 0.0065µM
Cc1cc(=O)c2cc(C(=O)Nc3ccc(F)cc3)ccc2[nH]1	Nrf2 block inconclusive
O=C(NCC1CCCO1)C(=O)N/N=C/c1cccc(Cl)c1 (stereo unspecified)	none
O=C(Oc1ccccc1F)c1nc(SCc2ccc(F)cc2)ncc1Cl	none (no result: S2 tox, ATXN2 expr inh)
COc1cc2oc3ccc(C#Cc4ccc(N)cc4)cc3c(=O)c2cc1OC	Nrf2 block 15µM
CCn1ccc2cc(S(=O)(=O)N3CCC(C(=O)NCC(C)c4ccccc4)CC3)ccc21 (stereo unspecified)	TGFb SMAD3 inh inconclusive (no result: Nrf2 block)
